SMILES strings stand for the structures. Values joined by “and” are separate entries in the source; they are usually repeats but may differ in a detail not shown here. Identical values can stand only once. About 79,000 compounds went through this panel and 15% of them were active in at least one assay; those are over-represented in the sample as a whole. A number with no mark means an inactive call. Active and inactive are the calls of the source. No stated cut-off is given here; in the data, active means growth inhibition above about 70%; inactive means the rest.

Assay [1] is described as follows: NCI Yeast Anticancer Drug Screen. Data for the mec2-1 strain (AID 157). The following applies: S. cerevisiae mec2-1 strain, active compounds read high. In short, it runs like this:
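Vehicle-treated cultures served as reference for growth inhibition of compound-exposed mec2-1 yeast.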

Assay [2] can be described thus: NCI Yeast Anticancer Drug Screen. Data for the sgs1 mgt1 strain (AID 161).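 Further: 0% = growth of cultures given vehicle only.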 As to conditions: S. cerevisiae sgs1 mgt1 strain, active compounds read high. In short, it runs like this: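 Genetically altered yeast, compound exposure, growth inhibition relative to vehicle.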
A short description of assay [3]: NCI Yeast Anticancer Drug Screen. Data for the cln2 rad14 strain (AID 165).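 Further: 0% = growth equal to vehicle treated cultures.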 The following applies: S. cerevisiae cln2 rad14 strain, active compounds read high. In short, it runs like this: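 Each compound was tested on cln2 rad14 yeast. Inhibition of growth was calculated against vehicle-exposed controls.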
Assay [4] in a line: NCI Yeast Anticancer Drug Screen. Data for the bub3 strain (AID 167). As to conditions: S. cerevisiae bub3 mutant strain, active compounds read high. In short, it runs like this: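 Screening used yeast with an engineered genetic alteration affecting cell cycle control. Compound-exposed cultures were compared with vehicle cultures, and reduced growth was taken as inhibition.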
Assay [5] in a line: NCI Yeast Anticancer Drug Screen. Data for the mlh1 rad18 strain (AID 175). The following applies: S. cerevisiae mlh1 rad18 strain growth inhibition, active compounds read high. In short, it runs like this:
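Vehicle-treated cultures served as the reference for growth inhibition in a yeast strain carrying DNA damage repair alterations exposed to each compound.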

The nature of assay [6]: NCI Yeast Anticancer Drug Screen. Data for the rad50 strain (AID 155).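 Further: 0% = growth of vehicle-only cultures of the same strain.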 As to conditions: S. cerevisiae rad50 strain growth inhibition, active compounds read high. In short, it runs like this: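 Relative growth inhibition (compound vs vehicle) was measured in yeast with a defined repair-gene alteration.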
Where [7] appears, read: at 5.0 µM (retest, dose inferred, filed as 0.5).
The mark [8] stands for this setting: at 50.0 µM (retest, dose inferred, filed as 5.0).

For the molecule `C1CCC(CC2CCC(NC3=NCCO3)CC2)CC1` (stereo unspecified), the growth inhibition in assay [1] (setting [7]) is -12%; in assay [1] (setting [8]) it was 96% (active); in assay [1] (at 50.0 µM), 87.5% (active); in assay [2] (setting [7]), -22%; in assay [2] (setting [8]) it was 99% (active); in assay [2] (at 50.0 µM), 87.2% (active). For the same molecule, the growth inhibition was -8% in assay [3] (setting [7]); 91% (active) in assay [3] (setting [8]); 88.2% (active) in assay [3] (at 50.0 µM); -35% in assay [4] (setting [7]); 98% (active) in assay [4] (setting [8]); 91.2% (active) in assay [4] (at 50.0 µM). Besides, the growth inhibition in assay [5] (setting [7]) is -9%; in assay [5] (setting [8]), 99% (active); in assay [5] (at 50.0 µM), 84.3% (active).

With `Nc1cccc2c1C(=O)c1ccc(Cl)cc1C2=O`, the growth inhibition in assay [1] (setting [7]) is 18%; in assay [1] (setting [8]), 34%; in assay [1] (at 50.0 µM) it was 71.8% (active); in assay [2] (setting [7]), 4%; in assay [2] (setting [8]) it was 61%; in assay [2] (at 50.0 µM), 55%. In addition, the growth inhibition in assay [3] (setting [7]) was 0%; in assay [3] (setting [8]) it was 6%; in assay [3] (at 50.0 µM), -17.6%; in assay [4] (setting [7]), 12%; in assay [4] (setting [8]) it was 39%; in assay [4] (at 50.0 µM), 85.4% (active). Besides, the growth inhibition in assay [5] (setting [7]) is 15%; in assay [5] (setting [8]) it was 60%; in assay [5] (at 50.0 µM), 44.8%.

For the molecule `C/C(=C/C(=O)N1c2ccccc2CC1c1c[nH]c2ccccc12)C(=O)O` (stereo unspecified), the growth inhibition in assay [6] (setting [7]) is -1%; in assay [6] (setting [8]), 39%; in assay [6] (at 50.0 µM) it was 62.1%; in assay [2] (setting [7]), -3%; in assay [2] (setting [8]), 33%; in assay [2] (at 50.0 µM), 46.9%. In addition, the growth inhibition in assay [3] (setting [7]) was -79%; in assay [3] (setting [8]), 8%; in assay [3] (at 50.0 µM), -0.65%; in assay [4] (setting [7]), -4%; in assay [4] (setting [8]) it was 20%; in assay [4] (at 50.0 µM), 17.1%. In addition, the growth inhibition is -2% in assay [5] (setting [7]), 15% in assay [5] (setting [8]) and 40.9% in assay [5] (at 50.0 µM).

Turning to `CN(C)/C(N)=N\c1nc2ccc(Cl)cc2s1`, the growth inhibition in assay [1] (setting [7]) was -4%; in assay [1] (setting [8]) it was -17%; in assay [1] (at 50.0 µM), 11.4%; in assay [2] (setting [7]), -17%; in assay [2] (setting [8]) it was 4%; in assay [2] (at 50.0 µM) it was 8.3%. Moreover, the growth inhibition was -20% in assay [3] (setting [7]); -10% in assay [3] (setting [8]); 15.9% in assay [3] (at 50.0 µM); -1% in assay [4] (setting [7]); 12% in assay [4] (setting [8]); -11.1% in assay [4] (at 50.0 µM). The growth inhibition in assay [5] (setting [7]) is -3%; in assay [5] (setting [8]) it was 48%; in assay [5] (at 50.0 µM), 9.05%.

For the molecule `COc1ccc2c(C)cc(N/N=C(\C)c3ccccn3)nc2c1`, the growth inhibition was 2% in assay [6] (setting [7]); 57% in assay [6] (setting [8]); 99.5% (active) in assay [6] (at 50.0 µM); -3% in assay [1] (setting [7]); 51% in assay [1] (setting [8]); 99.7% (active) in assay [1] (at 50.0 µM). Also, the growth inhibition in assay [2] (setting [7]) is 7%; in assay [2] (setting [8]) it was 42%; in assay [2] (at 50.0 µM), 99.6% (active); in assay [4] (setting [7]) it was 0%; in assay [4] (setting [8]), 67%; in assay [4] (at 50.0 µM), 99.7% (active). Besides, the growth inhibition is -2% in assay [5] (setting [7]), 57% in assay [5] (setting [8]) and 99.5% (active) in assay [5] (at 50.0 µM).

Regarding `CC(=O)OCC(OC(C)=O)C(OC(C)=O)C(OC(C)=O)C(COC(C)=O)OC(C)=O` (stereo unspecified), the growth inhibition in assay [6] (at 50.0 µM) is -27.2% and -22.9% and -9.4%; in assay [1] (at 50.0 µM), 9.3% and -7.9% and -11.8%; in assay [2] (at 50.0 µM) it was 3.45% and 10.6% and -10.8%; in assay [3] (at 50.0 µM) it was -30.3% and -21.9% and -0.1%; in assay [4] (at 50.0 µM), 0.95% and -9.35% and 14.6%; in assay [5] (at 50.0 µM) it was -24.4% and 7.9% and 2.5%.

For `CC1=C(C(=O)Nc2ccccc2C)C(c2ccccc2F)C(C(=O)Nc2ccccc2C)=C(C)N1`, the growth inhibition in assay [6] (setting [7]) is 1%; in assay [6] (setting [8]), 6%; in assay [6] (at 50.0 µM), 29.6%; in assay [2] (setting [7]) it was -2%; in assay [2] (setting [8]), 6%; in assay [2] (at 50.0 µM) it was 6.6%. The growth inhibition in assay [3] (setting [7]) is -2%; in assay [3] (setting [8]), -6%; in assay [3] (at 50.0 µM) it was -23.1%; in assay [4] (setting [7]) it was 1%; in assay [4] (setting [8]), 2%; in assay [4] (at 50.0 µM) it was 20.2%. The growth inhibition in assay [5] (setting [7]) is 1%; in assay [5] (setting [8]), 8%; in assay [5] (at 50.0 µM), 47.7%.

For `N=C(N)SC1c2ccccc2-c2ccc(N)cc21` (stereo unspecified), the growth inhibition in assay [6] (setting [7]) was 17%; in assay [6] (setting [8]), 95% (active); in assay [6] (at 50.0 µM), 98% (active); in assay [1] (setting [7]) it was 4%; in assay [1] (setting [8]) it was 75% (active); in assay [1] (at 50.0 µM), 98.4% (active). Moreover, the growth inhibition in assay [2] (setting [7]) was -1%; in assay [2] (setting [8]) it was 77% (active); in assay [2] (at 50.0 µM), 98.5% (active); in assay [4] (setting [7]), 0%; in assay [4] (setting [8]) it was 86% (active); in assay [4] (at 50.0 µM), 97% (active). The figures for the growth inhibition in assay [5] (setting [7]), in assay [5] (setting [8]) and in assay [5] (at 50.0 µM) were 12%, 95% (active) and 97.8% (active), respectively.

Turning to `O=C(O)C(Cc1ccccc1)N=Cc1ccc(O)cc1` (stereo unspecified), the growth inhibition is 58% in assay [1] (setting [7]); 99% (active) in assay [1] (setting [8]); 11.8% in assay [1] (at 50.0 µM); 79% (active) in assay [2] (setting [7]); 98% (active) in assay [2] (setting [8]); 6.8% in assay [2] (at 50.0 µM). For the same molecule, the growth inhibition was 33% in assay [3] (setting [7]); 97% (active) in assay [3] (setting [8]); 43.8% in assay [3] (at 50.0 µM); 43% in assay [4] (setting [7]); 98% (active) in assay [4] (setting [8]); 20.2% in assay [4] (at 50.0 µM). Also, the figures for the growth inhibition in assay [5] (setting [7]), in assay [5] (setting [8]) and in assay [5] (at 50.0 µM) were 68%, 98% (active) and -1.05%, respectively.

Turning to `NC(=O)NNC(=O)NNC(N)=O`, the growth inhibition in assay [6] (setting [7]) was -4%; in assay [6] (setting [8]), 9%; in assay [6] (at 50.0 µM), 0.95%; in assay [1] (setting [7]) it was -2%; in assay [1] (setting [8]), 1%; in assay [1] (at 50.0 µM), -4.8%. Further, the growth inhibition in assay [2] (setting [7]) was 3%; in assay [2] (setting [8]), 4%; in assay [2] (at 50.0 µM), -20.2%; in assay [4] (setting [7]), -4%; in assay [4] (setting [8]) it was -8%; in assay [4] (at 50.0 µM) it was -3.5%. Besides, the figures for the growth inhibition in assay [5] (setting [7]), in assay [5] (setting [8]) and in assay [5] (at 50.0 µM) were -3%, 9% and -3.85%, respectively.

In the case of `ClCc1ccc2oc3ccccc3c2c1`, the growth inhibition in assay [6] (setting [7]) is -5%; in assay [6] (setting [8]), 8%; in assay [6] (at 50.0 µM) it was 30%; in assay [1] (setting [7]), 1%; in assay [1] (setting [8]), 0%; in assay [1] (at 50.0 µM), 17.1%. Besides, the growth inhibition is -12% in assay [2] (setting [7]); -4% in assay [2] (setting [8]); 27.9% in assay [2] (at 50.0 µM); 2% in assay [4] (setting [7]); -7% in assay [4] (setting [8]); -23.6% in assay [4] (at 50.0 µM). Also, the growth inhibition in assay [5] (setting [7]) was -3%; in assay [5] (setting [8]), 5%; in assay [5] (at 50.0 µM), 68.6%.

Consider `O=C(CN(Cc1ccccc1)Cc1ccccc1)N1CCc2c([nH]c3ccccc23)C1c1cccnc1` (stereo unspecified), for which the growth inhibition was 29% in assay [6] (setting [7]); 29% in assay [6] (setting [8]); 86.8% (active) in assay [6] (at 50.0 µM); 8% in assay [2] (setting [7]); 8% in assay [2] (setting [8]); 84.1% (active) in assay [2] (at 50.0 µM). Further, the growth inhibition in assay [3] (setting [7]) was 19%; in assay [3] (setting [8]), 19%; in assay [3] (at 50.0 µM), 88.3% (active); in assay [4] (setting [7]), 11%; in assay [4] (setting [8]), 11%; in assay [4] (at 50.0 µM) it was 87.5% (active). Besides, the growth inhibition in assay [5] (setting [7]) is 32%; in assay [5] (setting [8]), 32%; in assay [5] (at 50.0 µM), 85% (active).

For the molecule `CCCC(=O)NCCNC(=O)CCC`, the growth inhibition in assay [6] (setting [7]) is -154%; in assay [6] (setting [8]) it was -159%; in assay [6] (at 50.0 µM), 4.35%; in assay [1] (setting [7]), -48%; in assay [1] (setting [8]), -54%; in assay [1] (at 50.0 µM), 7.75%. The growth inhibition in assay [2] (setting [7]) was -61%; in assay [2] (setting [8]) it was -62%; in assay [2] (at 50.0 µM), 1.75%; in assay [4] (setting [7]), -69%; in assay [4] (setting [8]), -82%; in assay [4] (at 50.0 µM), -3.15%. Further, the growth inhibition in assay [5] (setting [7]) was -139%; in assay [5] (setting [8]), -117%; in assay [5] (at 50.0 µM), 10.1%.

The record behind these values is PubChem BioAssay (NCI).
